{"source": "PubChem BioAssay (NCATS)", "note": "Records with an inconclusive call do not appear. Entries that show only a call come without a potency. Activity calls are given as the source filed them. Calls come from the whole dose curve; as a rule, active = well fitted cell-killing curve with a large enough effect; inconclusive = small, poorly fitted or top-dose-only effect, or effect the other way; inactive = no such curve, though single readings can be large or run the other way. Potency is the fitted concentration of half-maximal effect.", "data": [{"test": "Quantitative High-Throughput drug screen in 47 multiple myeloma cell lines against the NCATS MIPE library collection: KMS20_JCRB cell viability assay (AID 1918973); note: nearly all actives have a fitted effect of over 45% in size", "settings": "CellTiter-Glo ATP, 48 h; series mostly up to 45.8 µM", "excerpt": "PI: Beverly A. Mock Ph.D.\nLaboratory of Cancer Biology and Genetics,\nCenter for Cancer Research, National Cancer Institute,\nNational Institute of Health, Bethesda, Maryland\nDrug resistance and disease progression are common in multiple myeloma (MM) patients, underscoring the need for new therapeutic combinations. […] We hypothesized that effective combinations would reduce MYC expression and enhance p16 activity. […] These preclinical data identify potentially useful drug combinations for evaluation in drug-resistant MM and reveal potential mechanisms of combined drug sensitivity.\nDescribed herein is the primary MIPE qHTS used to cherrypick compounds. Validated compounds were then further tested for potential synergistic activiy.\n[1] Peat TJ, Gaikwad SM, Dubois W, Gyabaah-Kessie N, Zhang S, Gorjifard S, Phyo Z, Andres M, Hughitt VK, Simpson RM, Miller MA, Girvin AT, Taylor A, Williams D, D'Antonio N, Zhang Y, Rajagopalan A, Flietner E, Wilson K, Zhang X, Shinn P, Klumpp-Thomas C, McKnight C, Itkin Z, Chen L, Kazandijian D, Zhang J, Michalowski AM, Simmons JK, Keats J, Thomas CJ, Mock BA. Drug combinations identified by high-throughput screening promote cell cycle transition and upregulate Smad pathways in myeloma. Cancer Lett. 2023 Aug 1;568:216284. doi: 10.1016/j.canlet.2023.216284. Epub 2023 Jun 24. PMID: 37356470; PMCID: PMC10408729.\nSEQUENCE No. (e.g., 1, 2, 3, etc.); […] (e.g., Cells, Incubation, Reagent, etc.); VALUE and DESCRIPTION.\n1; Cells; 5 uL; white, solid bottom 1536-well Greiner assay plate.\n2; Compounds; 23 nL; Kalypsis pin tool (Wako USA) equipped with a 1536-well pin head to transfer to the assay plates.\n3; Incubation; 48 hours; 37C incubation.\n4; Reagent;5uL; CellTiter Glo (Promega).\n5; Detector; 425V; Luminescence; Viewlux PerkinElmer.\nNOTES (numbers refer to Sequence numbers above)\n1. The cell-based screening methods employed in this study were like those previously published. Briefly, the corresponding myeloma cell lines were screened in 1,536-well plates with 500 cells, 5-uL per well for inhibition of cell viability (assessed by measuring ATP levels with CellTiterGlo).\n2. NCATS MIPE 4.0 library of approved and investigational drugs were added using the Kalypsis pin tool. Wells treated with DMSO only for 100% viability and media only wells for 0% viability were used as controls.\n3. The assay plates were covered and incubated for 48 hours in a 37C, 5% CO2 incubator with controlled humidity.\n4. After 48 hours, CellTilter-GloTM luminescent substrate mix (Promega) reagent was added to the assay plate and plates we incubated for 5 min at room temperature.\n5. Signal was measured as median relative luminescence units on a ViewLux (PerkinElmer) multiplate reader.\n[1] Heske CM, Davis MI, Baumgart JT, Wilson K, Gormally MV, Chen L, Zhang X, Ceribelli M, Duveau DY, Guha R, Ferrer M, Arnaldez FI, Ji J, Tran HL, Zhang Y, Mendoza A, Helman LJ, Thomas CJ. Matrix Screen Identifies Synergistic Combination of PARP Inhibitors and Nicotinamide Phosphoribosyltransferase (NAMPT) Inhibitors in Ewing Sarcoma. Clin Cancer Res. 2017 Dec 1;23(23):7301-7311. doi: 10.1158/1078-0432.CCR-17-1121. Epub 2017 Sep 12. PMID: 28899971; PMCID: PMC6636827.", "values": [{"smiles": "CCCCc1oc2ccc(NS(C)(=O)=O)cc2c1C(=O)c1ccc(OCCCN(CCCC)CCCC)cc1", "Potency": "9.35 µM (active)"}, {"smiles": "CCCCCCNC(=O)n1cc(F)c(=O)[nH]c1=O", "Potency": "inactive"}, {"smiles": "Cn1nnc2c(C(N)=O)ncn2c1=O", "Potency": "inactive"}, {"smiles": "CCCOc1ccc(C(=O)OCCN(CC)CC)cc1N", "Potency": "inactive"}, {"smiles": "CC(C)C1CCC(C(=O)N[C@H](Cc2ccccc2)C(=O)O)CC1", "note": "(stereo not given in full)", "Potency": "inactive"}, {"smiles": "NC1(c2ccc(-c3nc4ccn5c(=O)[nH]nc5c4cc3-c3ccccc3)cc2)CCC1", "Potency": "5.26 µM (active)"}, {"smiles": "C1CCC(C(CC2CCCCN2)C2CCCCC2)CC1", "note": "(stereo not given)", "Potency": "6.62 µM (active)"}, {"smiles": "COc1cc(NCc2ccc3nc(N)nc(N)c3c2C)cc(OC)c1OC", "Potency": "7.43 µM (active)"}, {"smiles": "O=C(O)c1cn(C2CC2)c2cc(N3CCNCC3)c(F)cc2c1=O", "Potency": "inactive"}, {"smiles": "CCCc1nc(C)c2c(=O)[nH]c(-c3cc(S(=O)(=O)N4CCN(CC)CC4)ccc3OCC)nn12", "Potency": "11.8 µM (active)"}, {"smiles": "C[C@@H]1C[C@H]2[C@@H]3CCC4=CC(=O)C=C[C@]4(C)[C@@]3(Cl)[C@@H](O)C[C@]2(C)[C@@]1(OC(=O)c1ccco1)C(=O)CCl", "Potency": "7.43 µM (active)"}, {"smiles": "Cn1c(=O)c2c(ncn2CC(O)CO)n(C)c1=O", "note": "(stereo not given)", "Potency": "inactive"}, {"smiles": "CNS(=O)(=O)Cc1ccc2[nH]cc(CCN(C)C)c2c1", "Potency": "inactive"}, {"smiles": "COc1cc2c(Nc3ccc(Br)cc3F)ncnc2cc1OCC1CCN(C)CC1", "Potency": "9.35 µM (active)"}, {"smiles": "CCOC(=O)[C@H](CCc1ccccc1)N[C@H]1CS[C@H](c2cccs2)CN(CC(=O)O)C1=O", "Potency": "1.66 µM (active)"}, {"smiles": "CNS(=O)(=O)CCc1ccc2[nH]cc(C3CCN(C)CC3)c2c1", "Potency": "0.935 µM (active)"}, {"smiles": "C#CCN[C@@H]1CCc2ccccc21", "Potency": "inactive"}, {"smiles": "NC(=O)N1c2ccccc2CC(=O)c2ccccc21", "Potency": "inactive"}, {"smiles": "CC(C)(C#N)c1cc(Cn2cncn2)cc(C(C)(C)C#N)c1", "Potency": "inactive"}, {"smiles": "CC(=O)Oc1ccccc1C(=O)Nc1ncc([N+](=O)[O-])s1", "Potency": "8.55 µM (active)"}, {"smiles": "COc1nc(N)nc2c1ncn2[C@@H]1O[C@H](CO)[C@@H](O)[C@@H]1O", "Potency": "23.5 µM (active)"}, {"smiles": "CC(N)C12CC3CC(CC(C3)C1)C2", "note": "(stereo not given)", "Potency": "inactive"}, {"smiles": "CC[C@H](NC(C)C)[C@H](O)c1ccc(O)c2[nH]c(=O)ccc12", "Potency": "inactive"}, {"smiles": "CCCc1cc(C(N)=S)ccn1", "Potency": "inactive"}, {"smiles": "NC(=O)c1cccc(N)c1", "Potency": "inactive"}, {"smiles": "Oc1c(Cl)cc(Cl)c2cccnc12", "Potency": "11.8 µM (active)"}, {"smiles": "C[C@]12C=CC(=O)C=C1CC[C@@H]1[C@@H]2C(=O)C[C@@]2(C)[C@H]1CC[C@]2(O)C(=O)CO", "Potency": "0.129 µM (active)"}, {"smiles": "Nc1nc(=S)c2[nH]cnc2[nH]1", "Potency": "1.32 µM (active)"}, {"smiles": "CCn1cc(C(=O)O)c(=O)c2cc(F)c(N3CCNCC3)nc21", "Potency": "inactive"}, {"smiles": "Nc1[nH]c(=O)ncc1F", "Potency": "inactive"}, {"smiles": "N[C@@H](Cc1ccc(O)c(O)c1)C(=O)O", "Potency": "inactive"}, {"smiles": "COc1ccc(C(=O)CC(=O)c2ccc(C(C)(C)C)cc2)cc1", "Potency": "2.96 µM (active)"}, {"smiles": "Nc1ccc(S(=O)(=O)Nc2ccccn2)cc1", "Potency": "inactive"}, {"smiles": "CC(C)NCC(O)c1ccc(NS(C)(=O)=O)cc1", "note": "(stereo not given)", "Potency": "inactive"}, {"smiles": "CC(C)(C)NC(=O)[C@H]1CC[C@H]2[C@@H]3CC[C@H]4NC(=O)C=C[C@]4(C)[C@H]3CC[C@]12C", "Potency": "3.32 µM (active)"}, {"smiles": "Cc1cc(NS(=O)(=O)c2ccc(N)cc2)no1", "Potency": "inactive"}, {"smiles": "CC(C)(C)C(=O)OCOP(=O)(COCCn1cnc2c(N)ncnc21)OCOC(=O)C(C)(C)C", "Potency": "2.64 µM (active)"}, {"smiles": "O=C(O)C1CCCN(CCC=C(c2ccccc2)c2ccccc2)C1", "note": "(stereo not given)", "Potency": "inactive"}, {"smiles": "C[C@@H](NCCCc1cccc(C(F)(F)F)c1)c1cccc2ccccc12", "Potency": "inactive"}, {"smiles": "NNC(=O)c1ccncc1", "Potency": "inactive"}]}]}
